# Assay results: PubChem BioAssay (NCI)
# This is part of a sample that, as a whole, favours compounds with a hit. Of some 83,000 tested, about 20% had one in any assay.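 Activity criterion: percent growth below 10, measured after cells in 96-well plates were exposed to a single compound concentration for 48 hours.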 Unmarked numbers belong to inactive results. Activity calls are given as the source filed them.
# Tested on: A498 renal
# Assay: NCI-60 one-dose screen, 48 h (100 = growth as untreated, 0 = no growth, -100 = all killed)
# Conditions: 10 µM unless noted
row,SMILES,growth
1,CCN1CCN(c2cc(C)nc(N(CCCNc3ccnc4cc(Cl)ccc34)Cc3ccc4c(c3)OCO4)n2)CC1,27.8%
2,O=C(Nc1ccc(C(=O)Nc2ccc(C3=NCCCN3)cc2)cc1)Nc1ccc(C2=NCCCN2)cc1,119%
3,Nc1c2c(c(O)c3c1=C(CO)C=N3)=NCCS2,-88.2% (active)
4,C[C@@H](C[C@H](CCO)c1cc(C(F)(F)F)cc(C(F)(F)F)c1)c1ccc2ccccc2c1,120%
5,CN(N)c1nc2sc3c(c2c(=O)[nH]1)CCCC3,101%
6,Cc1cc(N(CCNc2ccnc3cc(Cl)ccc23)Cc2ccc3c(c2)OCO3)nc(N2CCN(C)CC2)n1,42.6%
7,C[N+](C)(CCOC(c1ccccc1)c1ccccc1)CC(=O)OCc1ccccc1,114%
8,[2H]C1([2H])[C@H](C)O[C@H](C)C([2H])([2H])N1c1ccc(NC(=O)c2cccc(-c3ccc(OC(F)(F)F)cc3)c2C)cn1,53.9%
9,N#Cc1cc2[nH]c3ccc(OC(F)(F)F)cc3c2oc1=O,76.8%
10,CC(C)C1CCC(C)C(C2(C#N)C(N)=NC(N)=C2C#N)C1=O (stereo not drawn),105%
11,NC(=O)c1n[nH]n2c1nc(=O)c1c3c(sc12)CCCC3,115%
12,CCOC(=O)C1=C(C)NC(=O)NC1c1cc(=O)oc2ccc(C)cc12 (stereo not drawn),104%
13,C=CC(=O)N(C)[C@H]1C[C@H]2OC(C)(C1OC)n1c3ccccc3c3c4c(c5c6ccccc6n2c5c31)C(=O)NC4 (stereo partly drawn),-38.7% (active)
14,Cc1cc2c(-c3nc4ccccn4c3Nc3cccc4ccccc34)c(O)c(O)cc2c(O)c1-c1c(C)cc2c(-c3nc4ccccn4c3Nc3cccc4ccccc34)c(O)c(O)cc2c1O,29.6%
15,N#CC1(C#N)C(c2cccs2)NC(c2cccs2)C1(C#N)C#N (stereo not drawn),116%
16,CC1CCC(n2cnc3c(Cl)ncnc32)O1 (stereo not drawn),124%
17,Oc1ccc(/C=N/Nc2nnc(N/N=C/c3ccc(O)cc3O)c3ccccc23)c(O)c1,-61.1% (active)
18,CCc1ccc(/C=C/c2ccc(O)c3ncccc23)[n+](C)c1,29.6%
19,CCN1/C(=C/C=C/c2n(-c3ccccc3)c3ccc(-c4nc5ccccc5s4)cc3[n+]2CC)N(c2ccccc2)c2ccc(-c3nc4ccccc4s3)cc21,-12.7% (active)
20,COC(=O)c1[nH]cnc1/N=N/N(C)CCO,121%
21,CC(=O)OCCC/C(=C\c1ccc2ccccc2c1)[N+](=O)[O-],-22.4% (active)
22,COc1cc(-c2cc(-c3ccc(Nc4ccnc5cc(Cl)ccc45)cc3)nc(N3CCOCC3)n2)cc(OC)c1OC,102%
23,CCOC(=O)Sc1ncnc2nc[nH]c12,84%
24,COc1cc2c3c(c1)nc(C)n3CCC2,100%
25,CC(=O)C(C(C)=O)C(c1ccccc1)C(C(C)=O)C(C)=O,105%
26,Cc1ccc(NC(=O)NC(=O)CSc2nc3ccccc3nc2C)cc1,69.2%
27,Cc1cc(N(CCNc2ccnc3cc(Cl)ccc23)Cc2ccc3c(c2)OCO3)nc(N2CCCC2)n1,-2.25% (active)
28,O=C(Nc1ccc(C2=NCCCN2)cc1)c1ccc(C(=O)Nc2ccc(C3=NCCCN3)cc2)nc1,127%
29,COC(=O)C1=C(C(=O)OC)C23C=C(C)C1C2=C(C)C1(CC1)[C@@](C)(O)C3=O (stereo partly drawn),-44% (active)

# Tested on: CCRF-CEM leukemia
# Assay: as above
# Conditions: 10 µM unless noted
row,SMILES,growth
1,COc1ccc2c(CCCCC(c3ccccc3)c3ccccc3)c3[n+](cc2c1OC)CCc1cc2c(cc1-3)OCO2,5.53% (active)
2,CCN1CCN(c2cc(C)nc(N(CCCNc3ccnc4cc(Cl)ccc34)Cc3ccc4c(c3)OCO4)n2)CC1,-18.1% (active)
3,O=C(Nc1ccc(C(=O)Nc2ccc(C3=NCCCN3)cc2)cc1)Nc1ccc(C2=NCCCN2)cc1,70.9%
4,CCOC(=O)C1=C(C)N=C2Sc3cc(OC(F)(F)F)ccc3N2[C@H]1c1ccccn1,43.3%
5,Nc1c2c(c(O)c3c1=C(CO)C=N3)=NCCS2,6.13% (active)
6,C[C@@H](C[C@H](CCO)c1cc(C(F)(F)F)cc(C(F)(F)F)c1)c1ccc2ccccc2c1,84.2%
7,CN(N)c1nc2sc3c(c2c(=O)[nH]1)CCCC3,98.9%
8,Cc1cc(N(CCNc2ccnc3cc(Cl)ccc23)Cc2ccc3c(c2)OCO3)nc(N2CCN(C)CC2)n1,-11.8% (active)
9,C[N+](C)(CCOC(c1ccccc1)c1ccccc1)CC(=O)OCc1ccccc1,122%
10,CC1(/C=N/NC(N)=S)NC(=O)NC1=O (stereo not drawn),100%
11,[2H]C1([2H])[C@H](C)O[C@H](C)C([2H])([2H])N1c1ccc(NC(=O)c2cccc(-c3ccc(OC(F)(F)F)cc3)c2C)cn1,64.3%
12,N#Cc1cc2[nH]c3ccc(OC(F)(F)F)cc3c2oc1=O,90.4%
13,COc1ccc2c(c1OC)C(=O)O[C@@H]2[C@H]1c2c(c(C#CC#Cc3ccc(F)c(F)c3)c3c(c2OC)OCO3)CCN1C,101%
14,CCC1(/C=N/NC(N)=S)NC(=O)NC1=O (stereo not drawn),102%
15,CC(C)C1CCC(C)C(C2(C#N)C(N)=NC(N)=C2C#N)C1=O (stereo not drawn),103%
16,NC(=O)c1n[nH]n2c1nc(=O)c1c3c(sc12)CCCC3,84.2%
17,CCOC(=O)C1=C(C)NC(=O)NC1c1cc(=O)oc2ccc(C)cc12 (stereo not drawn),101%
18,C=CC(=O)N(C)[C@H]1C[C@H]2OC(C)(C1OC)n1c3ccccc3c3c4c(c5c6ccccc6n2c5c31)C(=O)NC4 (stereo partly drawn),-7.8% (active)
19,Cc1cc2c(-c3nc4ccccn4c3Nc3cccc4ccccc34)c(O)c(O)cc2c(O)c1-c1c(C)cc2c(-c3nc4ccccn4c3Nc3cccc4ccccc34)c(O)c(O)cc2c1O,27.3%
20,N#CC1(C#N)C(c2cccs2)NC(c2cccs2)C1(C#N)C#N (stereo not drawn),100%

row,SMILES,growth
1,CC1CCC(n2cnc3c(Cl)ncnc32)O1 (stereo not drawn),85.8%
2,Oc1ccc(/C=N/Nc2nnc(N/N=C/c3ccc(O)cc3O)c3ccccc23)c(O)c1,-51.4% (active)
3,CCc1ccc(/C=C/c2ccc(O)c3ncccc23)[n+](C)c1,22.8%
4,COc1ccc(OC)c(NC2=C(SCCc3ccccc3)C(=O)c3ccccc3C2=O)c1,122%
5,CCN1/C(=C/C=C/c2n(-c3ccccc3)c3ccc(-c4nc5ccccc5s4)cc3[n+]2CC)N(c2ccccc2)c2ccc(-c3nc4ccccc4s3)cc21,24.5%
6,COC(=O)c1[nH]cnc1/N=N/N(C)CCO,102%
7,O=C1CC(c2ccc(Cl)cc2)c2ncn(-c3cccc(Cl)c3)c2N1 (stereo not drawn),60.4%
8,COC(=O)CC[C@@H](C)[C@H]1CC[C@H]2C3CC[C@@H]4C[C@@H]5CC[C@]4(C)[C@@]3(O5)[C@H](Br)[C@@H](Br)[C@]12C (stereo partly drawn),95.6%
9,CC(=O)OCCC/C(=C\c1ccc2ccccc2c1)[N+](=O)[O-],-49.4% (active)
10,COc1cc(-c2cc(-c3ccc(Nc4ccnc5cc(Cl)ccc45)cc3)nc(N3CCOCC3)n2)cc(OC)c1OC,-4.98% (active)
11,CCOC(=O)Sc1ncnc2nc[nH]c12,13.5%
12,COc1cc2c3c(c1)nc(C)n3CCC2,93.2%
13,CCCCCCCC(=O)SCC/C=C/[C@@H]1CC(=O)NCc2cccc(n2)C2=N[C@@](C)(CS2)C(=O)N[C@@H](C(C)C)C(=O)N1,44.9%
14,COc1ccc2c(CCc3ccc(Cl)cc3)c3[n+](cc2c1OC)CCc1cc2c(cc1-3)OCO2,64.7%
15,CC(=O)C(C(C)=O)C(c1ccccc1)C(C(C)=O)C(C)=O,93.5%
16,Cc1ccc(NC(=O)NC(=O)CSc2nc3ccccc3nc2C)cc1,58.9%
17,Cc1cc(N(CCNc2ccnc3cc(Cl)ccc23)Cc2ccc3c(c2)OCO3)nc(N2CCCC2)n1,-0.451% (active)
18,O=C(Nc1ccc(C2=NCCCN2)cc1)c1ccc(C(=O)Nc2ccc(C3=NCCCN3)cc2)nc1,107%
19,COC(=O)C1=C(C(=O)OC)C23C=C(C)C1C2=C(C)C1(CC1)[C@@](C)(O)C3=O (stereo partly drawn),66.5%
